From PubChem BioAssay
An excerpt weighted towards active compounds, which were near 9.2% of everything screened.
ELG1 genotoxic = induces genotoxicity in HEK293T cells with luciferase-tagged ELG1. hit rate 1.3% among 330,000. AID 504466. Potency, µM (titrated, usually from 46 µM), for inactives: at the top dose activity change, positive = activation, most hits filed as activators. HEK293T ELG1-luciferase reporter, luminescence, 16 h; note: % of control where 0% means no effect; nearly all actives have a fitted effect of over 60% in size
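Quantitative HTS format in 1536-well plates. HEK293T ELG1-luciferase reporter cells receive test compound and are incubated 16 hr at 37 °C, 5% CO2; ONE-Glo added, 30 min room temperature, then luminescence read.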
FLuc modulator = firefly luciferase modulation, counter-screen for miR-21 project; hit rate 6.9% among 360,000; AID 588342; purified FLuc, Km substrates, luminescence inhibition; Potency, µM (titrated, usually from 57.5 µM), without a hit: at the highest dose activity change, negative = inhibition, hits mostly inhibitors; P08659;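 note: plate controls were vehicle for no effect and reference inhibitor for full effect; nearly all actives have a fitted effect of over 55% in size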
Target sequence (P08659 whole entry, looked up): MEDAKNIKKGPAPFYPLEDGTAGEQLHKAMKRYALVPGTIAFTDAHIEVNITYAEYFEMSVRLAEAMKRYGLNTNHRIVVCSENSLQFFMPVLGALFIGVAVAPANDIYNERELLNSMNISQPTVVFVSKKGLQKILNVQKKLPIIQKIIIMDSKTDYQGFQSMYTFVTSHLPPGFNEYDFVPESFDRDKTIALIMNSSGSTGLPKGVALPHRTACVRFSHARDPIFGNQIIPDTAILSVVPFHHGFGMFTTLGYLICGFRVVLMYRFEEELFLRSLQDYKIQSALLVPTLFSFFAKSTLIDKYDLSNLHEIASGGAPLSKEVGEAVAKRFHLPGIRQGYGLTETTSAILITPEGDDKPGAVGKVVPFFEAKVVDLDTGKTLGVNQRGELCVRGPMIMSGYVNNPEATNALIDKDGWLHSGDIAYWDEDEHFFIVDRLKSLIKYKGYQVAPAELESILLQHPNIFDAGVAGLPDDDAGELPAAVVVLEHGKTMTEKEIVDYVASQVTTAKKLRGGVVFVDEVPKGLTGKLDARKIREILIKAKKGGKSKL
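Purified P. pyralis luciferase, 10 nM final, with Km-level 10 uM D-luciferin and 10 uM ATP in 50 mM Tris acetate pH 7.5, 10 mM Mg acetate, 0.01% Tween-20, 0.05% BSA; 6-point qHTS titration about 60 µM downward; luminescence read.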
SMN2 splice enh = enhancers of SMN2 splice variant expression. HEK293 SMN2-luciferase splicing reporter, luminescence, 30-36 h. hit rate 2.8% among 210,000. Potency, µM (doses to about 46.1 µM), for inactives: top-dose activity change, positive = activation, hits mostly activators; note: % of control where 0% means no effect; nearly all actives have a fitted effect of over 55% in size
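HEK293 cells carry an SMN2 minigene-luciferase reporter in which exon 7 inclusion puts luciferase in frame. Cells were seeded at 2000 cells/well, attached for 10-12 hours, then exposed to compounds for 30-36 hours at 37C before ONE-Glo luminescence.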
Rab9 promoter act = activates the Rab9 promoter; Huh7 Rab9 promoter-luciferase reporter, luminescence, 24 h; Potency, µM (titrated, usually from 9.22 µM), for the others: at the highest dose activation, negative = inhibition, hits mostly activators; hit rate 2.8% among 320,000; note: % of control where 0% means no effect; nearly all actives have a fitted effect of over 60% in size
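Using Huh7 cells stably transfected with Rab9 promoter–luciferase, compounds were incubated 24 h at 37 °C, 5% CO2; luciferase luminescence was read 10 min after reagent addition.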
NPC1 promoter act = NPC1 promoter activation; AID 485313; Potency, µM (highest dose often 9.22 µM), inactives show top-dose activation, hits mostly activators; hit rate 2.4% among 320,000; Huh7 NPC1 promoter luciferase reporter, 24 h; note: % of control where 0% means no effect; nearly all actives have a fitted effect of over 60% in size
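Compounds in DMSO were transferred onto Huh7 NPC1-luciferase reporter cells pre-incubated 2 h; after 24 h at 37 °C, Amplite reagent was dispensed and luminescence recorded 10 min later.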
ELG1 DNA repair = inhibitors of ELG1-dependent DNA repair in HEK293T cells. HEK293T ELG1-luciferase reporter, luminescence, 16 h; DNA damage induced by 5-fluorouridine. Potency, µM (titrated, usually from 46.1 µM), for the others: top-dose activity change, negative = inhibition, hits mostly inhibitors. hit rate 2.3% among 330,000. AID 504467; note: % is set by controls: 0 for no effect and ±100 for the full control effect; nearly all actives have a fitted effect of over 55% in size
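5-Fluorouridine DNA damage + compound/DMSO, 2,000 cells/well, 16 h, 37 °C/5% CO2. ONE-Glo, 30 min RT, luminescence. Readout = decrease in reporter signal.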
Active calls of the source: *; ? = inconclusive; nt = no result shown; [ ] = dose if it differs, or a comment. Calls come from the whole dose curve; as a rule, active = well fitted curve in the direction sought with a large enough effect; inconclusive = small, poorly fitted or top-dose-only effect, or another doubt; inactive = no such curve, though single readings can be large; an effect the other way counts as inactive or inconclusive. Potency is the fitted concentration of half-maximal effect.

SMILES	ELG1 genotoxic	FLuc modulator	SMN2 splice enh	Rab9 promoter act	NPC1 promoter act	ELG1 DNA repair
Cc1ccc(NC(=S)c2ccncc2)cc1	-1%[9.26 µM]	?	nt	-1%	4%	12%
O=C(N/N=C/c1ccccc1O)c1ccncc1	-9%	?	nt	-36%	-32%	-14%
CC(=O)Nc1ccc(C(=O)Nc2cc(C)on2)cc1	11%	-4%	nt	10%	5%	?
COc1ccc(NCc2cc3cc4c(cc3n(CC(=O)Nc3ccccc3)c2=O)OCO4)cc1	nt	-2%	nt	nt	nt	nt
O=C(Nc1c(C(=O)N2CCN(c3ccccc3)CC2)oc2ccccc12)c1ccc(Br)o1	nt	-2%	nt	nt	nt	nt
Cc1ccc(C2=Nc3cccnc3C(c3ccccc3)=NN2)cc1	?	11µM*	13µM*	3.2µM*	3.5µM*	?
CN(CCCN1CCOCC1)C(=O)c1ccc2nc(Cc3cccc(Cl)c3)oc2c1	-2%	-3%	nt	1%	1%	15µM*
COc1ccccc1CNC(=O)Cc1c(C)c2c(cc(C)c3c(C)c(C)oc32)oc1=O	nt	3%	-2%	nt	nt	nt
CCOc1ccc(NC(=S)NCc2nc3ccccc3[nH]2)cc1	6%	-10%	11%	-3%	-2%	-7%
CCOc1ccccc1C(=O)N[C@H](C(=O)OCc1cc([N+](=O)[O-])cc2c1OCOC2)C(C)C	-3%	5%	-14%	-10%	-4%	21µM*
Cc1csc2c(N3CCN(C(=S)Nc4ccc(F)cc4F)CC3)ncnc12	1%	24µM*	nt	-3%	-1%	?
N#C/C(=C\c1ccc2c(c1)OCCO2)C(=O)Nc1nccs1	10%	0.6µM*	nt	1%	2%	?
COc1ccccc1-c1nc(S(=O)(=O)c2ccccc2)c(N2CCC(C)CC2)o1	nt	5%	5%	nt	nt	nt
CCOc1ccc2nc(NCCNC(=O)c3cc(OC)c(OC)c(OC)c3)c(C#N)cc2c1	-6%	-1%	nt	-3%	1%	13µM*
COc1cccc(/C=N/Nc2cc(Cl)nc(C)n2)c1O	7%	3µM*	nt	2%	?	?
C[C@@H](CO)NC(=O)c1ccc2c3n(nc2c1)-c1ccc(Cl)cc1CO3	7.3µM*	3µM*	nt	2.8µM*	1.4µM*	?
CCS(=O)(=O)c1nn2c(N)c(/C=C3/C=CC(=O)C(OC)=C3)c(=O)nc2s1	1%	?	-15%[1.84 µM]	-4%	6%	8%
Cc1ccc2[nH]c(-c3cccc(N)c3)cc2c1	2.3µM*	4.8µM*	14µM*	2.2µM*	1.8µM*	?
O=C(NNc1nc2cc3c(cc2s1)OCO3)c1ccccc1	9%	?	22%	-1%	1%	?
COc1cc(/C=N\NS(=O)(=O)c2ccccc2)cc(OC)c1OC	2%	4%	nt	3%	-3%	9%
Cc1ccc(-n2ncc(Cl)c2C(=O)NCc2ccccc2)cc1	?	11µM*	nt	?	?	?
NC(=S)n1[nH]c(-c2ccc([N+](=O)[O-])cc2)c(N=Nc2cccc(Cl)c2)c1=O	-20%	-17%	-62%	-22%	-14%	3.7µM*
O=C1c2ccccc2CCc2ccc(Br)cc21	5%	?	nt	-2%	0%	29%
Cc1ccc(Nc2nc(-c3ccccc3)c(CC(=O)O)s2)cc1	?	13µM*	2%	13%	2%	?
CC(C)(C)n1nc2c(c1NC(=O)c1ccc(Cl)c([N+](=O)[O-])c1)CS(=O)(=O)C2	-14%	1%	nt	-2%	-5%	6%
CCc1ccc(-c2cc(N)n(-c3ccccc3)n2)cc1	2.6µM*	1.7µM*	5µM*	1.3µM*	0.56µM*	?
CCOC(=O)c1cc(-c2ccc(F)cc2)n(CCC(=O)Nc2nc3ccc(OC)cc3s2)c1C	nt	-2%	nt	nt	nt	nt
COc1ccc2o/c(=N\O)c(C(=O)Nc3ccccc3OC)cc2c1	-3%	?	22%	-2%	-1%	21%
